# Assay results reported in PubChem BioAssay AID720602 (Broad Institute, 2013).
# Results with a measured potency or affinity are listed apart. Activity calls are given as the source filed them.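 Rule for the calls: active = signal drop at all three exposure times, half-maximal concentration at most twice the top valid dose; inconclusive = exposure times give differing calls; inactive = inactive at every exposure time.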
# Experiment: cytotoxicity in LOX IMVI melanoma cells – cell-based, CellTiter-Glo ATP luminescence, 8/24/48 h, dry powder, HRAS target identification, dose response (AID 720602)
# Settings: LOX IMVI viability; series mostly up to 35 µM
row,Structure (SMILES),outcome
1,CCC(=O)N(c1ccc(OC)c(Cl)c1)C(C(=O)NCCc1ccccc1)c1cccs1 (configuration not stated),inactive
2,Cc1onc(C(=O)N2CCN(C(c3ccncc3)c3ccncc3)CC2)c1[N+](=O)[O-],inactive
